Laboratory results reported in PubChem BioAssay (NCATS).
A number with no mark means an inactive call. Results filed as inconclusive are left out. Calls of active or inactive are those of the source. Unless noted, calls come from the whole dose curve; as a rule, active = well fitted activation curve with a large enough effect in the main read-out, with a control signal flat (not every such curve was filed as active); inconclusive = small, poorly fitted or top-dose-only effect, or effect the other way, or a change in a side signal; inactive = flat fitted curve, though single readings scatter.

Biological target: Mitogen-activated protein kinase 10 (Mus musculus) (UniProt Q61831)
Assay: JNK3 AlphaScreen Assay (AID 530; active = well fitted curve in either direction with a large enough effect, not every such curve was filed as active;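 note: kinase came from lysate of stimulated human HepG2 cells; signal reports phosphorylation of biotinylated GST-cJun 1-79 at Ser73 with 10 µM ATP; % is set by controls: 0 for no effect and ±100 for the full control effect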)
Conditions: JNK3 lysate, c-Jun phosphorylation; series mostly up to 57.1 µM; activity change, negative = inhibition: at the top concentration
Outline: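 qHTS titrations with 15 min compound pre-incubation before adding ATP (10 uM final). Read-out: AlphaScreen of Ser73-phosphorylated biotin-GST-cJun using HepG2 lysate JNK3 activated by IL-1β and TNFα.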

Row | SMILES | activity change, negative = inhibition
1 | CC(C)n1cc2c3c(cccc31)[C@@H]1C[C@H](C(=O)O[C@@H](C)[C@H](C)O)CN(C)[C@H]1C2 | 16.9%
2 | CCN(CC)C(=O)N[C@H]1C[C@H]2c3cccc4[nH]cc(c34)C[C@@H]2N(C)C1 | -6.42%
3 | CC1(C)[C@@H]2CC[C@]1(C)CN(CCC[N+](C)(C)C)C2 | 0.443% [at 11.4 µM]
4 | CC[C@H](CO)NC(=O)[C@@H]1C=C2c3cccc4[nH]cc(c34)C[C@@H]2N(C)C1 | 4.05%
5 | O=C1CC[C@]2(O)[C@H]3Cc4ccc(O)c5c4[C@@]2(CCN3CC2CC2)[C@@H]1O5 | -0.511% [at 25.6 µM]
6 | CN1C[C@@H](CNC(=O)OCc2ccccc2)C[C@H]2c3cccc4c3c(cn4C)C[C@@H]21 | 23.1%
7 | C[C@H]1C[C@@H](C)C(=O)[C@@H]([C@H](O)CC2CC(=O)NC(=O)C2)C1 | 3.19% [at 25.6 µM]
8 | CNc1ccc2oc(C[C@@H]3O[C@@]4(CC[C@H]3C)O[C@@H]([C@@H](C)C(=O)c3ccc[nH]3)[C@@H](C)C[C@H]4C)nc2c1C(=O)O | -19.1%
9 | CC(C)(O)[C@H]1[C@H]2OC(=O)[C@@H]1[C@]1(O)C[C@H]3O[C@]34C(=O)O[C@H]2[C@]14C (tested in a mixture with another compound) | -16.8%
10 | C=CCN1CC[C@@]23CCCC[C@@H]2[C@@H]1Cc1ccc(O)cc13 | -21.8%
11 | C[C@H](N)c1cccc(Cl)c1Cl | -5.1%

Biological target: 3',5'-cyclic-AMP phosphodiesterase 4B (Homo sapiens) (UniProt Q07343)
Assay: qHTS Assay for Inhibitors of PDE-IV (AID 607); note: % of control where 0% means no effect
Conditions: HEK293 ACTOne CNG channel cells, membrane potential fluorescence; series mostly up to 22.9 µM; activation (PDE inhibition): at the top concentration
Outline: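 Live HEK293 cells with a modified cyclic nucleotide-gated (CNG) channel report intracellular cAMP via membrane-potential dye fluorescence (ex 535/em 590 nm). Endogenous PDE-IV was targeted. Compounds were tested at up to 22.9 uM final; RO 20-1724 100 uM served as control.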

Sequence of 3',5'-cyclic-AMP phosphodiesterase 4B (Homo sapiens) (Q07343 whole entry, looked up): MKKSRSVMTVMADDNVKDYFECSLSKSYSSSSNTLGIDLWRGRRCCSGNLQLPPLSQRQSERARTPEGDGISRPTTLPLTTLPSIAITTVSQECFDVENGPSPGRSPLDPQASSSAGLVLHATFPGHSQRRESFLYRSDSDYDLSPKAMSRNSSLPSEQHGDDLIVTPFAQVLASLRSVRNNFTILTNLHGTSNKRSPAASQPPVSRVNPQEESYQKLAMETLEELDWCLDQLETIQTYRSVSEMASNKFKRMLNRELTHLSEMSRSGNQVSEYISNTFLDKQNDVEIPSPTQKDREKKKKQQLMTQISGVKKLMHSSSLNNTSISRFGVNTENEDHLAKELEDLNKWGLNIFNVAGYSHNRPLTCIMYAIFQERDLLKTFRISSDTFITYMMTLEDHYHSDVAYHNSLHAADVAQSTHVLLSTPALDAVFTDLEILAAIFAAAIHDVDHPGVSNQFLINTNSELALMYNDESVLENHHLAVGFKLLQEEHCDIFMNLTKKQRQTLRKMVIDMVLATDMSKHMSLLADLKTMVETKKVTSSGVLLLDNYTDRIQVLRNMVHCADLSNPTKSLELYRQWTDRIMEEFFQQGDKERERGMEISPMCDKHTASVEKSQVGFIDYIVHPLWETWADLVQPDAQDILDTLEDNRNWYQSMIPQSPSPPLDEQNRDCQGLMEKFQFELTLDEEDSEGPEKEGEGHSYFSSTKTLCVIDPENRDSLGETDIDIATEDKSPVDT

Row | SMILES | activation (PDE inhibition) [%]
12 | N[C@@H]1CCc2cc(O)c(O)cc2C1 | 1.58
13 | CCN(CC)C(=O)N[C@H]1C[C@H]2c3cccc4[nH]cc(c34)C[C@@H]2N(C)C1 | -2.46
14 | CC1(C)[C@@H]2CC[C@]1(C)CN(CCC[N+](C)(C)C)C2 | -5.54
15 | CC[C@H](CO)NC(=O)[C@@H]1C=C2c3cccc4[nH]cc(c34)C[C@@H]2N(C)C1 | -27.4
16 | O=C1CC[C@]2(O)[C@H]3Cc4ccc(O)c5c4[C@@]2(CCN3CC2CC2)[C@@H]1O5 | -4.94
17 | C[C@H]1C[C@@H](C)C(=O)[C@@H]([C@H](O)CC2CC(=O)NC(=O)C2)C1 | 2.49
18 | N[C@@H](Cc1cc(O)c(O)cc1O)C(=O)O | -23.5
19 | CC(=O)[C@@H]1CC[C@@H]2[C@H]3CC[C@H]4C[C@@H](O)CC[C@]4(C)[C@@H]3C(=O)C[C@]21C | 5.6
20 | CNc1ccc2oc(C[C@@H]3O[C@@]4(CC[C@H]3C)O[C@@H]([C@@H](C)C(=O)c3ccc[nH]3)[C@@H](C)C[C@H]4C)nc2c1C(=O)O | -7.02
21 | COc1ccc2c(c1)[C@]13CCCC[C@@H]1[C@H](C2)N(C)CC3 | 14
22 | CC(C)(C)NC[C@H](O)c1ccccc1Cl | -19.1
23 | C=CCN1CC[C@]23c4c5ccc(O)c4O[C@@H]2C(=O)CC[C@@]3(O)[C@H]1C5 | -3.84
24 | CC(C)(O)[C@H]1[C@H]2OC(=O)[C@@H]1[C@]1(O)C[C@H]3O[C@]34C(=O)O[C@H]2[C@]14C (tested in a mixture with another compound) | 5.71
25 | C=CCN1CC[C@@]23CCCC[C@@H]2[C@@H]1Cc1ccc(O)cc13 | 11.9
26 | C[C@H](N)c1cccc(Cl)c1Cl | 10.7
27 | C=C(C)[C@@H]1CN[C@H](C(=O)O)[C@H]1CC(=O)O | -7.08

Biological target: Guanine nucleotide-binding protein G(i) subunit alpha-1 (Homo sapiens) (UniProt P63096)
Assay: qHTS Assay for Inhibitors of RGS12 GoLoco Motif Activity (Green Fluorophore) (AID 879; active = well fitted curve in the direction sought with a large enough effect; an effect the other way counts as inactive or inconclusive; note: potency is the fitted concentration of half-maximal effect;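 for activity, negative = inhibition: 0% = labeled peptide with Gαi1 and full inhibition = labeled peptide alone without protein; negative values mean loss of peptide binding seen as reduced polarization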)
Conditions: Galphai1/FITC-RGS12 GoLoco peptide, fluorescence polarization; series mostly up to 57.1 µM; activity, negative = inhibition: at the top concentration
Outline: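 A drop in FITC polarization marked displacement of the FITC-tagged RGS12 GoLoco peptide (10 nM) from Gαi1 (50 nM). Compounds were incubated 10 min at room temperature in Tris pH 7.5 buffer containing 150 mM NaCl, 0.1 mM GDP and 0.05% NP40; unlabeled peptide titration served as control.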

Sequence of Guanine nucleotide-binding protein G(i) subunit alpha-1 (Homo sapiens) (P63096 whole entry, looked up): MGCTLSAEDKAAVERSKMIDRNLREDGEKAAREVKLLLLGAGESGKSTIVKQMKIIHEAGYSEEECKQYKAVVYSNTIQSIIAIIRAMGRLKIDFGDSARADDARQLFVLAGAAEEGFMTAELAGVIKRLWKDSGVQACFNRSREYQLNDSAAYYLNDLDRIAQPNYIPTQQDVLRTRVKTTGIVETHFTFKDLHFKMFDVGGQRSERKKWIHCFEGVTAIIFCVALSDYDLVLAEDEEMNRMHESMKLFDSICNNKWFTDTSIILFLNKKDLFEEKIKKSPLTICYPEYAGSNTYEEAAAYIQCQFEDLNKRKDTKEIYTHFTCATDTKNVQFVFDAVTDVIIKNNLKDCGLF

Row | SMILES | activity, negative = inhibition [%] | Potency
28 | N[C@@H]1CCc2cc(O)c(O)cc2C1 | -20.2 | –
29 | N[C@@H](Cc1cc(O)c(O)cc1O)C(=O)O | – | 15800 nM (active)
30 | COc1ccc2c(c1)[C@]13CCCC[C@@H]1[C@H](C2)N(C)CC3 | -9.94 | –
31 | CC(C)(C)NC[C@H](O)c1ccccc1Cl | -4.72 | –
32 | C=CCN1CC[C@]23c4c5ccc(O)c4O[C@@H]2C(=O)CC[C@@]3(O)[C@H]1C5 | -16.7 | –
33 | CC(C)(O)[C@H]1[C@H]2OC(=O)[C@@H]1[C@]1(O)C[C@H]3O[C@]34C(=O)O[C@H]2[C@]14C (tested in a mixture with another compound) | -17.1 | –
34 | C=CCN1CC[C@@]23CCCC[C@@H]2[C@@H]1Cc1ccc(O)cc13 | 8.08 | –
35 | C[C@H](N)c1cccc(Cl)c1Cl | -8.46 | –

Biological target: Cytochrome P450 3A4 (Homo sapiens) (UniProt P08684)
Assay: qHTS Assay for Activators of Cytochrome P450 3A4 (AID 885; active = well fitted curve in the direction sought with a large enough effect; an effect the other way counts as inactive or inconclusive; note: nearly all actives have a fitted effect of over 65% in size)
Conditions: recombinant CYP3A4, Luciferin-PPXE luminescence, 60 min; series mostly up to 57.1 µM; activity change, positive = activation: at the top concentration
Outline: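 Using 20nM recombinant human CYP3A4 in potassium phosphate (200mM), substrate Luciferin-PPXE at 25uM, luminescent luciferin detection followed a 60-min RT NADPH reaction; data scaled to 57 uM ketoconazole.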

Sequence of Cytochrome P450 3A4 (Homo sapiens) (P08684 whole entry, looked up): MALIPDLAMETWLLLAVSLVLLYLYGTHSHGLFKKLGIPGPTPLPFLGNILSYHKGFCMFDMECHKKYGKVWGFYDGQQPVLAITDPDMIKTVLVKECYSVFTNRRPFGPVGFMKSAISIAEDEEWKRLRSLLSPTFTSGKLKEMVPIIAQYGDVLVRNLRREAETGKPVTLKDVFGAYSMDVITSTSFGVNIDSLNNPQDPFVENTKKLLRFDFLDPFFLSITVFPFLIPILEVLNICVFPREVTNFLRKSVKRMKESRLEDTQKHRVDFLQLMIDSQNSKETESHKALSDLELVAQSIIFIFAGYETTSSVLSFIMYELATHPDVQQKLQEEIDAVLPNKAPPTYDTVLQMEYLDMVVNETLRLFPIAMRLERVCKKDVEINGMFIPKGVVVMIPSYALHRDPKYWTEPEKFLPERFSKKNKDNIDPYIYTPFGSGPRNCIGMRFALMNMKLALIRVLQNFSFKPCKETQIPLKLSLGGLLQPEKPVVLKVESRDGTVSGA

Row | SMILES | activity change, positive = activation [%]
36 | CCN(CC)C(=O)N[C@H]1C[C@H]2c3cccc4[nH]cc(c34)C[C@@H]2N(C)C1 | -55.3
37 | N[C@@H](Cc1cc(O)c(O)cc1O)C(=O)O | -37.8
38 | C[C@H](N)c1cccc(Cl)c1Cl | -61.1

Biological target: Cytochrome P450 2D6 (Homo sapiens) (UniProt P10635)
Assay: qHTS Assay for Inhibitors and Substrates of Cytochrome P450 2D6 (AID 891; active = well fitted curve in the direction sought with a large enough effect; an effect the other way counts as inactive or inconclusive; note: nearly all actives have a fitted effect of over 60% in size; note: potency is the fitted concentration of half-maximal effect;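 for activity change, negative = inhibition: luciferin methyl ether substrate demethylated by CYP2D6 with NADPH regeneration; % is set by controls: 0 for no effect and ±100 for the full control effect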)
Conditions: recombinant CYP2D6, luciferin-ME EGE luminescence; series mostly up to 57.1 µM; activity change, negative = inhibition: at the top concentration
Outline: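 Luminescent read-out of luciferin formed by 5 nM human CYP2D6 demethylating 30 uM Luciferin-ME EGE (Km level) over 60 min at room temperature after NADPH regeneration addition. Data normalized to full inhibition by 1.43 uM quinidine.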

Sequence of Cytochrome P450 2D6 (Homo sapiens) (P10635 whole entry, looked up): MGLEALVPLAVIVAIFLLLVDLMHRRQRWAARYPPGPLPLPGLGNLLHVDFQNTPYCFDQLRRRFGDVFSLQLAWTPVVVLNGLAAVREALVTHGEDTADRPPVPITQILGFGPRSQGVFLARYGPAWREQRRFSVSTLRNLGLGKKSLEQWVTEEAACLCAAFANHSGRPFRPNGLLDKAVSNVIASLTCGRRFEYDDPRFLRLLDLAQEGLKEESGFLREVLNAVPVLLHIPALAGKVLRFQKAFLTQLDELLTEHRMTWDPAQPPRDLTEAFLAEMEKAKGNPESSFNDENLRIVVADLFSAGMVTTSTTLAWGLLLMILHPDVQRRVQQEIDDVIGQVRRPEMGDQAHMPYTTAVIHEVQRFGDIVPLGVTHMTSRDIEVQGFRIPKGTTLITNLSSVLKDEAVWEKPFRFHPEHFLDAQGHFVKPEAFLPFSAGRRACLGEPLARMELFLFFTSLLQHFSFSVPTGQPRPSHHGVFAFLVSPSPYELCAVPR

Row | SMILES | Potency | activity change, negative = inhibition [%]
39 | CCN(CC)C(=O)N[C@H]1C[C@H]2c3cccc4[nH]cc(c34)C[C@@H]2N(C)C1 | 39.8 nM (active) | –
40 | N[C@@H](Cc1cc(O)c(O)cc1O)C(=O)O | – | -6.85
41 | COc1ccc2c(c1)[C@]13CCCC[C@@H]1[C@H](C2)N(C)CC3 | 2510 nM (active) | –
42 | C=C(C)[C@@H]1CN[C@H](C(=O)O)[C@H]1CC(=O)O | – | 0.622

System: not listed separately
Assay: qHTS Assay for Identification of Small Molecule Agonists for Hypoxia Response Element Signaling Pathway (AID 914; active = well fitted activation curve with a large enough effect in the signal ratio, with a control signal flat, not every such curve was filed as active; the % refers to the signal ratio; note: % of control where 0% means no effect)
Conditions: ME-180 (cervical carcinoma) HRE-bla reporter, beta-lactamase ratio, CoCl2, 17 h; activation: active compounds read high
Outline: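 A beta-lactamase reporter under hypoxia response element control in ME-180 cells served as the system. Compound titrations plus EC50 CoCl2 ran 17 h at 37 degrees Celsius; AC50 values were fitted from %Activity.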

Row | SMILES | activation [%]
43 | CNCCc1nc(N)n[nH]1 | 12.1
44 | CC1=C(C(=O)OC(C)C)[C@]2(C(=O)N(CC(N)=O)c3ccccc32)C(C#N)=C(N)O1 | -4.16
45 | CC1CCC(C(C)C)C(OP(N)(=O)c2ccccc2)C1 (stereo not given) | -7.02
46 | O=C1NCCN2CCCC12 (stereo not given) | 9.17
47 | C/C(Cl)=C/CC1(CN2CCCC2=O)C(=O)NC(=O)NC1=O | 3.38
48 | COCCOC(=O)C1=C(N)Oc2c(c(=O)oc3ccccc23)[C@@]12C(=O)Nc1ccccc12 | -0.572
49 | CC1(C)CC(n2[nH]c(=O)c3c2NC(=O)CSC3c2ccccc2)CCO1 (stereo not given) | 18.8
50 | CC1CN=C(Nc2ccc(N(C)C)cc2)S1 (stereo not given) | 1.86
